Source: the supplement of paper PMC7556523

What follows are compounds tested on Sporothrix brasiliensis CBS 133006 (assay: growth inhibition relative to untreated control; higher = more growth inhibition (more antifungal activity), active = 80 or more; extreme values may be limits of the assay). Details: 1 µM; 48 h.
Procedure, shortened: (§1)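 The reported figure is percent growth inhibition relative to untreated cells, from quadruplicate runs. Yeast-form cells of the reference isolates at 1 x 10^5 CFU/ml were exposed to library compounds at a final 1 μM for 48 h at 35°C in 5% CO2, and growth was assessed by microscopy and spectrophotometric readings.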

Growth inhibition, inactive:
OCCc1ccc(Nc2nccc(-c3nnc4ccccn34)n2)cc1 28.2%
CCCS(=O)(=O)N1CCC(CO)(Cc2ccccc2C(F)(F)F)CC1 0%
C[C@H]1c2cccc(O)c2C(=O)C2=C(O)[C@]3(O)C(=O)C(C(N)=O)=C(O)[C@@H](N(C)C)[C@@H]3[C@@H](O)[C@@H]21 9.12%
COc1ccc(C2=NN(C3CCCCCC3)C(=O)[C@@H]3CC=CC[C@H]23)cc1OCCCCOc1ccc(-c2nnn[nH]2)cc1 2.5%
O=C(Nc1cnc2ccccc2c1)c1cccc(-n2cnnn2)c1 0%
NC(=O)c1cc(Br)ccc1OCCOc1ccccc1 23.5%
CC(c1cc(Cl)cc(Cl)c1)N(C)c1ncc2c(N)nc(N)nc2n1 (configuration not stated) 11.2%
COc1cccc(CC(=O)N2CCC(n3c(C)nc4ccc(F)cc43)CC2)c1 7.5%
CCCCN(CCCC)c1c(C#N)cc(S(=O)(=O)Nc2ccccc2)cc1C#N 9.25%
COc1cccn2c(C(=O)N3CCCCC3)c(C(F)(F)F)nc12 8.75%
Cc1cnc(N2CCN[C@@H](Cc3ccccc3)C2)nc1Oc1ccc(-n2ccnc2)cc1 2.75%
O=C(C(Cc1c[nH]c2ccccc12)NS(=O)(=O)c1ccc(Cl)cc1)N1CCCCC1 (configuration not stated) 5.75%
NC(CC(=O)c1ccc(Cl)cc1Cl)C(Cl)(Cl)Cl (configuration not stated) 9.25%
CN1CCN(c2nccc3[nH]c(-c4cccc(F)c4)cc23)CC1 2.5%
CCOC(=O)c1cc(-c2csc(Nc3c(C)cc(C)cc3C)n2)on1 10.5%
CN(C(=O)c1cc2c(-c3cncnc3)cccc2[nH]1)c1ccccc1 8.25%
COc1ccc(C2CC(c3cccs3)=NN2C(=O)c2ccco2)cc1OC (configuration not stated) 0%
Clc1ccc(Cl)c(CO[C@H]2CCCC[C@@H]2n2ccnc2)c1 18%
Brc1cncc(-c2cc(NCCCn3ccnc3)nc(-c3ccccc3)n2)c1 22%
CCC(C)NC(=O)c1ccc(NC(=O)C2(c3ccccc3)CCCC2)cc1 (configuration not stated) 5.5%
CC1=Nc2ccc(Cl)cc2C(c2ccccc2)N1CCNC(=O)CN(C)C (configuration not stated) 22.8%
Nc1nc(N)c2c3c(sc2n1)CN(Cc1ccccc1)CC3 21.5%
CC(C)n1ncc2c(C(=O)NCC(c3cccs3)N3CCOCC3)cc(-c3ccccc3)nc21 (configuration not stated) 2%

These compounds were tested on Sporothrix schenckii ATCC 32286 in the same assay as above. Details: 1 µM; 48 h.
Procedure, shortened: as §1

Growth inhibition, inactive:
COc1ccc(CN2CCOc3ccc(C(C)(O)CN(C)C)cc3C2)cc1C (configuration not stated) 16%
COc1ccc(Nc2ccccc2NC(=O)c2ccc(O)nc2)cc1 4.25%
Clc1ccc(CN2CCN(C3=NCCN3)CC2)cc1Cl 17%
O=[N+]([O-])c1cn2c(n1)OC[C@@H](OCc1ccc(OC(F)(F)F)cc1)C2 10.2%
Cc1nn(C(=O)Nc2cccc(C(F)(F)F)c2)c(C)c1Sc1ncccn1 15.2%
COc1ccc2nc(C)cc(OCC(=O)NCc3ccccc3)c2c1 14.8%
Cc1ccc2nc(C)c(-c3ccn(Cc4ccccc4)n3)n2c1 36.5%
NC(=O)c1cc(-c2ccsc2)ccc1OCCOc1ccccc1 12.2%
Cc1nnc(NC(=O)c2cn(-c3ccccc3)nc2-c2ccccc2C)o1 22.8%
COC(=O)c1c(NC(=O)c2cc3ccccc3oc2=O)sc2c1CCN(Cc1ccccc1)C2 15%
COc1cccc(OCC(=O)c2ccc(Br)cc2)c1 22%
CC1=Nc2ccc(Cl)cc2C(O)(c2ccc(C)cc2)N1CCN1CCCCC1 (configuration not stated) 1.25%
CN1CCN(S(=O)(=O)c2ccc(-c3ccc4c(Nc5ncc(Cl)cn5)ccnc4c3)cc2)CC1 10.8%
N=C(N)c1ccc(OCCCCCOc2ccc(C(=N)N)cc2)cc1 72%
O=C(NCc1ccco1)N1CCN(Cc2ccc(Cl)s2)CC1 0.25%
O=C1N(Cc2cc3ccccc3s2)CC2CN(Cc3ccccc3)CCN12 (configuration not stated) 4.5%
OCCc1ccc(Nc2nccc(-c3nnc4ccccn34)n2)cc1 2.5%
CCCS(=O)(=O)N1CCC(CO)(Cc2ccccc2C(F)(F)F)CC1 0%
C[C@H]1c2cccc(O)c2C(=O)C2=C(O)[C@]3(O)C(=O)C(C(N)=O)=C(O)[C@@H](N(C)C)[C@@H]3[C@@H](O)[C@@H]21 10.5%
COc1ccc(C2=NN(C3CCCCCC3)C(=O)[C@@H]3CC=CC[C@H]23)cc1OCCCCOc1ccc(-c2nnn[nH]2)cc1 9.5%
O=C(Nc1cnc2ccccc2c1)c1cccc(-n2cnnn2)c1 4.75%
NC(=O)c1cc(Br)ccc1OCCOc1ccccc1 1.25%
CC(c1cc(Cl)cc(Cl)c1)N(C)c1ncc2c(N)nc(N)nc2n1 (configuration not stated) 16.5%
COc1cccc(CC(=O)N2CCC(n3c(C)nc4ccc(F)cc43)CC2)c1 6.25%
CCCCN(CCCC)c1c(C#N)cc(S(=O)(=O)Nc2ccccc2)cc1C#N 23.8%
COc1cccn2c(C(=O)N3CCCCC3)c(C(F)(F)F)nc12 5%
Cc1cnc(N2CCN[C@@H](Cc3ccccc3)C2)nc1Oc1ccc(-n2ccnc2)cc1 6.5%
O=C(C(Cc1c[nH]c2ccccc12)NS(=O)(=O)c1ccc(Cl)cc1)N1CCCCC1 (configuration not stated) 4%
NC(CC(=O)c1ccc(Cl)cc1Cl)C(Cl)(Cl)Cl (configuration not stated) 14%
CN1CCN(c2nccc3[nH]c(-c4cccc(F)c4)cc23)CC1 19.5%
CCOC(=O)c1cc(-c2csc(Nc3c(C)cc(C)cc3C)n2)on1 3.75%
CN(C(=O)c1cc2c(-c3cncnc3)cccc2[nH]1)c1ccccc1 3.25%
COc1ccc(C2CC(c3cccs3)=NN2C(=O)c2ccco2)cc1OC (configuration not stated) 18.8%
Clc1ccc(Cl)c(CO[C@H]2CCCC[C@@H]2n2ccnc2)c1 5.5%
Brc1cncc(-c2cc(NCCCn3ccnc3)nc(-c3ccccc3)n2)c1 3.5%
CCC(C)NC(=O)c1ccc(NC(=O)C2(c3ccccc3)CCCC2)cc1 (configuration not stated) 4.25%
CC1=Nc2ccc(Cl)cc2C(c2ccccc2)N1CCNC(=O)CN(C)C (configuration not stated) 0%
Nc1nc(N)c2c3c(sc2n1)CN(Cc1ccccc1)CC3 11%
CC(C)n1ncc2c(C(=O)NCC(c3cccs3)N3CCOCC3)cc(-c3ccccc3)nc21 (configuration not stated) 12.8%
